Consider eight compounds from PubChem BioAssay (NCATS).

Results filed as inconclusive are left out. A number with no mark means an inactive call. Calls of active or inactive are those of the source. The call rests on the fitted dose curve; in most records, active means well fitted cell-killing curve with a large enough effect; inconclusive means small, poorly fitted or top-dose-only effect, or effect the other way; inactive means no such curve, though single readings can be large or run the other way.

Assay [1] is described as follows: Viability qHTS for spleen associated tyrosine kinase inhibitor (SYKi) naive MV4-11 cells (AID 1963823). Further: nearly all actives have a fitted effect of over 40% in size. The settings on record: MV4-11 AML viability, CellTiter-Glo luminescence, 72 h; series mostly up to 45 µM. Summed up:
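Cells: MV4-11, SYK inhibitor naive, 500 per well. Treatment: library compounds, 72 hr, 37 C, 5% CO2. Read-out: CellTiter-Glo luminescence after 10 min RT.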
In general terms: In qHTS, concentration-response curves come from the screen itself.

A short description of assay [2]: Viability qHTS for spleen associated tyrosine kinase inhibitor (SYKi) drug resistant MV4-11 cells (AID 1963824). Further: nearly all actives have a fitted effect of over 35% in size. The settings on record: SYKi-resistant MV4-11 viability, CellTiter-Glo, 72 h; series mostly up to 45 µM. Summed up:
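CellTiter-Glo luminescence, read 10 min after reagent addition, reports viability after a 72 hr compound exposure. Cells are an MV4-11 line made resistant to SYK inhibition, seeded at 500 per well onto compound-containing plates.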
Potency means the concentration at half of the fitted maximal effect.

On to `CC(=O)OC1C[C@]2(C)C(O)CC(C)=C[C@H](OC(=O)c3ccc(O)cc3)C2[C@]1(O)C(C)C` (stereo partly specified), for which, in assay [1], the Potency entry is “inactive”. Besides, in assay [2], the Potency is 6.32 µM (active).

Turning to `Cn1nnc(-c2ccc(-c3ccc(N4C[C@H](COP(=O)(O)O)OC4=O)cc3F)cn2)n1`, the Potency entry in assay [1] and in assay [2] was “inactive” each time.

As for `COc1cc([C@H]2OC[C@]3(OC(C)=O)[C@@H](c4ccc(O[C@@H]5O[C@H](CO)[C@@H](O)[C@H](O)[C@H]5O)c(OC)c4)OC[C@H]23)ccc1O`, the Potency result in assay [1] and in assay [2] was “inactive” throughout.

Turning to `Cc1cc2ncc(C(=O)NCC(C)(C)NCC(=O)N3CCC[C@H]3C#N)cn2n1`, the Potency entry in assay [1] and in assay [2] was “inactive” each time.

On to `C/C=C(/C)C(=O)OC1CC(C)(C)CC2C3=CCC4C5(C)CCC(OC6OC(C)C(OC7OC(C(=O)O)C(O)C(OC8OC(CO)C(O)C(O)C8OC8OC(CO)C(O)C(O)C8O)C7O)C(O)C6O)C(C)(C)C5CCC4(C)C3(C)C(OC(=O)/C=C/C=C/C=C/CCC)C(OC(C)=O)C12CO` (stereo unspecified), for which the viability (% of control) in assay [1] is 68.8% [at 9.25 µM]. In assay [2], the viability, % of control is 73.3% [at 9.25 µM].

In the case of `C=C[C@H]1[C@H](O[C@@H]2O[C@H](CO)[C@@H](O)[C@H](OC(=O)/C=C/c3ccc(O)c(OC)c3)[C@H]2O)OC=C2C(=O)OCC[C@]21O`, the Potency result in assay [1] and in assay [2] was “inactive” in each case.

In the case of `C[C@@H]1O[C@@H](OC[C@H]2O[C@@H](Oc3cc(O)cc4c3C(=O)C(O)(Cc3ccc(O)cc3)O4)[C@H](O)[C@@H](O)[C@@H]2O)[C@H](O)[C@H](O)[C@H]1O` (stereo partly specified), the Potency result in assay [1] and in assay [2] was “inactive” each time.

For `C=C1C(=O)OC2C1CCC(=C)C1CC(OC(C)=O)C(=C)C12` (stereo unspecified), the figures for the Potency in assay [1] and in assay [2] were 3.26 µM (active) and 2.31 µM (active), respectively.
